Assay outcomes: PubChem, Paczesny and Yang Labs, IUPUI and University of Michigan
This excerpt belongs to a sample that is enriched for hits.
ST2 inh: inhibitors of human ST2 (IL1RL1) binding to IL-33 | Q01638 | AlphaLISA ST2-Fc/biotin-IL-33 interaction, 1 h | inhibition, % for hits at 17 µM | 2.3% of 78,000 active | AID 1259354; in the data active = inhibition above about 30%
Target sequence (Q01638 whole entry, looked up): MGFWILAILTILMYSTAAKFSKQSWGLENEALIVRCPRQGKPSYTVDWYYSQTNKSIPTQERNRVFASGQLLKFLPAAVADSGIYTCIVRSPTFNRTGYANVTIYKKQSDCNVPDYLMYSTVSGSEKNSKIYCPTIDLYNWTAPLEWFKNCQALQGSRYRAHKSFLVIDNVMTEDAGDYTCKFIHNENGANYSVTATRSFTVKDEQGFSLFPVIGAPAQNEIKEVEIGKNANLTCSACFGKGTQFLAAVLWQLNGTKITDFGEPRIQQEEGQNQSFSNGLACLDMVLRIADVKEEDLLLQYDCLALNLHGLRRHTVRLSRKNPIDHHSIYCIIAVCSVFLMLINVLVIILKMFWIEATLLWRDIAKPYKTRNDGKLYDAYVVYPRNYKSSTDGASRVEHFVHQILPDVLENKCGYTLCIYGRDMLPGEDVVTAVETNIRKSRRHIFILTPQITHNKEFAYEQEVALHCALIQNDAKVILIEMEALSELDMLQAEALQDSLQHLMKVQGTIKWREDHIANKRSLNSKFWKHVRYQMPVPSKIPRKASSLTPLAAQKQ
Active calls of the source: *; i = inactive; ! = not active in a repeat.

SMILES	ST2 inh
CC1SC2(CCCCC2)N(c2ccc(Cl)cc2)C1=O (configuration not stated)	i
O=C(O)c1ccc(NS(=O)(=O)c2cccc(S(=O)(=O)c3ccc(Cl)cc3)c2)cc1	i
CCCc1nc2nc[nH]n2c(=O)c1NC(=O)NCCc1ccccc1	i
CCOCCn1nc(C)cc1C(=O)N1CCNCC1C(=O)N1CCCC1 (configuration not stated)	i
O=C1c2ccccc2C(=O)C1c1cccc2c1CCCC2	i
COc1ccc(C2=N/C(=C\C(Cl)=C\c3ccccc3)C(=O)O2)cc1[N+](=O)[O-]	i
Cc1cc(N2C(=O)C3CC=CCC3C2=O)ccc1Br (configuration not stated)	i
CCc1c(C)sc(NC(=O)c2cc(-c3ccc(Br)cc3)on2)c1C#N	i
COc1ccc2cc3cc(C(=O)Nc4ccc(F)cc4F)sc3nc2c1	35%*
O=C(Nc1ccc(F)c(Cl)c1)c1cnc2n(c1=O)CCS2	i
COc1ccc(Nc2ccccc2)c(C)c1	37%*
COc1cc2c(cc1O)O[C@H](c1ccccc1)[C@@H](O)C2=O	i
CS(=O)(=O)N1Cc2ccccc2CC1C(=O)NC1CCCCCCC1 (configuration not stated)	i
COc1ccc(C2=NNC(c3ccccc3)C2)c(O)c1 (configuration not stated)	i
CN(C)CCNc1ccc(Cl)cc1[N+](=O)[O-]	i
CC1=NN(c2ccc(Cl)c(Cl)c2)C(=O)/C1=C/c1cc([N+](=O)[O-])ccc1O	i
O=C1c2ccccc2C(=O)C1c1ccncc1	99%*
COCCNS(=O)(=O)c1ccc2c(c1)CCN2C(=O)C1CC1	i
CC(=O)N1CCc2cc(S(=O)(=O)NCC(=O)N3CCN(c4ccc(Cl)cc4)CC3)ccc21	i
Cc1cccn2c(CNC(=O)c3cc(C4CC4)[nH]n3)cnc12	i
CC(=O)c1c(C)nn(CC(=O)Nc2ccnn2C2CCCCC2)c1C	i
CCn1cc(SCC(=O)N2CCC3(CC2)CNC(=O)C3)c2ccccc21	i
CC(NS(=O)(=O)c1ccc(F)cc1)C(c1cccs1)N1CCN(c2ccc(F)cc2)CC1 (configuration not stated)	i
Cc1ccc(S(=O)(=O)CCC(=O)NCC(=O)O)cc1C	i
COc1ccc(/C=C2/SC(=O)N(CCC(=O)Nc3ccccc3Br)C2=O)cc1	i
SMILES	ST2 inh
CC(=O)Nc1ccc(N2CCOCC2)cc1	i
Cc1sc2ncnc(Oc3ccccc3Br)c2c1C	i
COCCN(Cc1cccs1)Cc1cccc(C)c1O	i
CC(=O)c1ccc(S(=O)(=O)N2CCN(CCO)CC2)cc1	i
N#Cc1ccc([N+](=O)[O-])cc1C#N	i
Cc1ccc(/C=C2/Sc3ccccc3N(CC(=O)NCc3ccccn3)C2=O)cc1	32%*
CCN(CC)CCN1C(=O)C(=O)C(=C(O)c2ccc(Cl)cc2)C1c1cccnc1 (configuration not stated)	i
Cc1ccc(C(=O)N[C@@H]2C=C(C(=O)NCCC(N)=O)C[C@@H](O)[C@@H]2O)cc1	i
CCc1n[nH]c2c1CN(C(=O)c1ccc(C)c(-n3cccc3)c1)CC2	i
COc1ccc2nc(Cl)c(Cl)nc2c1	i
CC(CNC(=O)c1cn(Cc2ccccc2F)nn1)Oc1cccnc1 (configuration not stated)	i
CCCOCCOC(=O)C1=C(C)NC2=C(C(=O)C(C(=O)OC)C(C)C2)C1c1ccccc1C (configuration not stated)	i
CCOc1ccccc1/C=C(\C#N)c1nc(-c2ccc([N+](=O)[O-])cc2)cs1	i
Cc1ccn2c(Nc3ccccc3)c(-c3ccc(C)o3)nc2c1	i
COc1ccc(OC)c(NC2=CC(=O)CC(c3ccccc3)C2)c1 (configuration not stated)	i
CCOc1ccc(NC(=O)c2ccccc2Br)c([N+](=O)[O-])c1	36%*
O=[N+]([O-])c1ccc2nc(/C=C/c3ccco3)[nH]c2c1	32%*
CCOc1ccccc1N1C(=O)CC(Nc2ccc(N3CCOCC3)cc2)C1=O (configuration not stated)	51%*
CC1CC(C)CN(S(=O)(=O)c2ccc(C(=O)Nc3nc(-c4cccs4)cs3)cc2)C1 (configuration not stated)	i
CC(=O)N1c2ccc(N=Cc3cc(Br)cc(Br)c3O)cc2CC1C (configuration not stated)	i
Cc1nn(C)c(Cl)c1S(=O)(=O)N1CCN2CCN(C)CC2C1 (configuration not stated)	i
Cc1ccc2c(c1)C(=O)C(=O)N2	i
Cc1cc(NC(=O)c2cccc(S(=O)(=O)Nc3cc(C)on3)c2)no1	i
O=C1CC(Nc2ccc(Br)cc2)C(=O)N1c1cccc(Cl)c1 (configuration not stated)	32%*
Cc1cccc(CSc2nc(C)nc3c2c(=O)n(C)c(=O)n3C)c1	i
SMILES	ST2 inh
CCCOc1ccccc1C1CC(=O)C2=C(C1)Nc1ccccc1NC2c1ccc(OC)cc1 (configuration not stated)	i
CC(=O)Oc1ccc([C@H]2C(C#N)=C(N)OC3=C2C(=O)CC(C)(C)C3)cc1	i
Fc1cccc(-c2nnc3n2N=C(c2ccc(Cl)s2)CS3)c1	30%*
O=C(Nc1nc(-c2ccc3c(c2)OCO3)cs1)c1cc(=O)c2ccccc2o1	45%*!
COc1ccc(C2=NN(C(=O)CCC(=O)O)C(c3cc4ccc(C)cc4nc3Cl)C2)cc1 (configuration not stated)	i
CCCCOC(=O)CSC1=C(C#N)C(c2sccc2C)CC(=O)N1 (configuration not stated)	i
CCN(CC)CCCNC(=O)CN1C(=O)/C(=C\c2ccc(Cl)cc2)Sc2ccccc21	i
COc1cc(OC)c(OC)cc1CN1CCN(C/C=C/c2ccccc2)CC1	i
CCC1CCCCN1CCCNC(=O)COc1ccc2c(c1)C(=O)CC(C)(C)O2 (configuration not stated)	i
CCOc1ccccc1-n1c(CN2CCN(C)CC2)n[nH]c1=O	i
CCOc1ccc2c3c(c(=O)oc2c1)CCC3	i
N#Cc1c(N)n(CCN2CCOCC2)c2nc3ccccc3nc12	36%*
COc1cc(/C=C2\C(=O)Nc3ccc(Br)cc32)cc([N+](=O)[O-])c1O	31%*
O=C1Nc2ccccc2C12CCCN(Cc1ccc(-c3ccn[nH]3)o1)C2 (configuration not stated)	i
O=C(NCCCN1CCOCC1)N1c2ccccc2Sc2ccccc21	i
O=C(Nc1ccccc1)Nc1cccc([N+](=O)[O-])c1	i
CCN(c1ccccc1)c1ncnc(N)c1[N+](=O)[O-]	i
Cc1ccc(CN2C(=O)CCC2(C)C(=O)NC2CCCCCCC2)cc1 (configuration not stated)	i
O=C(Nc1nnc(COc2ccc(Cl)cc2)s1)C1CCCCC1	i
Cc1ccc(N2C(=O)S/C(=C\c3ccc(O)cc3)C2=O)cc1	i
COc1ccc(N=Cc2c(O)n(-c3ccccc3OC)c(=O)c3ccccc23)c(OC)c1	31%*
Cc1noc(C)c1-c1nc(CC(C)C)nn1-c1ccc2c(c1)OCO2	i
Cn1c(=O)c2c(nc(NCCO)n2Cc2ccccc2F)n(C)c1=O	i
Cc1ccc(S(=O)(=O)N2C/C(=C\c3ccccc3)c3c2cc([N+](=O)[O-])cc3[N+](=O)[O-])cc1	35%*
O=C(Nc1ccccc1[N+](=O)[O-])c1cc(I)ccc1Cl	35%*
